{"source": "PubChem BioAssay AID540254", "about": "(Southern Research Specialized Biocontainment Screening …, 2011)", "note": "The whole screen tested about 1,800 compounds, of which fewer than 10 were called active. The rule behind the calls is not given here. These entries were drawn from the full list. Measured potencies and affinities stand elsewhere."}
{"experiment": "antiviral activity against H1N1 influenza, dose response, cell-based, strain KY180 (AID 540254)", "details": "H1N1 KY180 influenza antiviral cell-based screen; series mostly up to 40 µM; inhibition: at the top concentration"}
{"smiles": "Cc1cccc2sc(NNC(=O)c3ccc(S(=O)(=O)N4CCc5ccccc5C4)cc3)nc12", "inhibition": "-2.51% (inactive)"}
{"smiles": "CCOc1ccc(C(=S)NC2CCCCC2)cc1OC", "inhibition": "-0.49% (inactive)"}
{"smiles": "c1ccc2[nH]c(CSc3nc4ccccc4o3)nc2c1", "inhibition": "-1.51% (inactive)"}
{"smiles": "CCCCOC(=O)Nc1ccc(S(=O)(=O)Nc2cc(C)nc(C)n2)cc1", "inhibition": "2.95% (inactive)"}
{"smiles": "Cc1cc(C(=O)N/N=C/c2c(C)[nH]n(-c3ccccc3)c2=O)n[nH]1", "inhibition": "-1.12% (inactive)"}
{"smiles": "C=CCOc1cccc(/C=N/NC(=O)CC(=O)NC2CCCCC2)c1", "inhibition": "0.5% (inactive)"}
{"smiles": "O=C(CSc1n[nH]c(-c2ccccn2)n1)Nc1cccc(Cl)c1", "inhibition": "-5.15% (inactive)"}
{"smiles": "CN(C)CCCNC(=O)c1ccc(-c2cc(O)c3ncccc3c2)cc1", "inhibition": "0% (inactive)"}
{"smiles": "Oc1ccc(N=Nc2c(O)ccc3ccccc23)cc1", "inhibition": "0% (inactive)"}
{"smiles": "CC1=NN(c2ccc(C)cc2)C(=O)/C1=C\\C=C\\c1ccccc1", "inhibition": "-2.51% (inactive)"}
{"smiles": "Cc1ccc(C(=O)N/C(=C\\c2cccc([N+](=O)[O-])c2)C(=O)NCc2ccncc2)cc1", "inhibition": "3.8% (inactive)"}
{"smiles": "CN(C)S(=O)(=O)c1ccc(NC(=O)CSc2ncnc3ccccc23)cc1", "inhibition": "3.52% (inactive)"}
{"smiles": "Cc1ccc(S(=O)(=O)C2(C(=O)NCc3ccc4c(c3)OCO4)CC2)cc1", "inhibition": "0% (inactive)"}
{"smiles": "O=C(Cn1cnc([N+](=O)[O-])n1)N/N=C/c1ccccc1O", "inhibition": "2.53% (inactive)"}
{"smiles": "Clc1cc2cccnc2c2ncccc12", "inhibition": "-1.12% (inactive)"}
{"smiles": "O=C(N/N=C(\\Cc1ncc[nH]1)c1ccccc1)c1ccncc1", "inhibition": "-1.51% (inactive)"}
{"smiles": "CCOC(=O)Cc1nnc(NC(=O)C(CC)Sc2nncn2C)s1", "note": "(centres undefined)", "inhibition": "1.97% (inactive)"}
{"smiles": "Cc1ccc(NC(=O)COc2cccc3ccc(C)nc23)c(Br)c1", "inhibition": "0.5% (inactive)"}
{"smiles": "COc1cccc(N=Nc2ccc3ccccc3c2O)c1", "inhibition": "2.01% (inactive)"}
{"smiles": "Cn1c(SCC(=O)NC2CC2)nnc1-c1ccccn1", "inhibition": "1.12% (inactive)"}
{"smiles": "COc1cc(O)c(/C=N/NC(=O)c2ccncc2)c(OC)c1[N+](=O)[O-]", "inhibition": "-0.49% (inactive)"}
{"smiles": "COC(=O)c1c(C)oc2ccc(N(C(=O)c3ccncc3)S(=O)(=O)c3ccc4ccccc4c3)cc12", "inhibition": "-0.56% (inactive)"}
{"smiles": "CC(=NNC(=S)N1CC2CCC(CC2)C1)c1nccs1", "inhibition": "-3.44% (inactive)"}
{"smiles": "CCOc1cccc(/C=N/NC(=O)c2cccnc2)c1O", "inhibition": "0% (inactive)"}
{"smiles": "O=C(N/N=C/c1cc(O)ccc1Br)c1cccnc1", "inhibition": "0% (inactive)"}
{"smiles": "COc1cccc2c(=O)n(CC(=O)Nc3ccc(F)cc3F)ccc12", "inhibition": "0% (inactive)"}
{"smiles": "CC(c1ccccc1)n1c(CO)nc2ccccc21", "note": "(centres undefined)", "inhibition": "0% (inactive)"}
{"smiles": "O=C(Nc1nc(-c2ccccn2)cs1)c1ccco1", "inhibition": "1.51% (inactive)"}
{"smiles": "O=C1/C(=C/c2ccc(O)c(O)c2)SC(=S)N1Nc1ccccc1", "inhibition": "-0.56% (inactive)"}
{"smiles": "CN1CCN(c2ccc(N)cc2)CC1", "inhibition": "-0.5% (inactive)"}
{"smiles": "COC(=O)Cn1c(=O)c2c(nc3n2CC(C)CN3c2ccc(C)c(C)c2)n(C)c1=O", "note": "(centres undefined)", "inhibition": "0.5% (inactive)"}
{"smiles": "CCCNC(=O)COC(=O)/C=C/c1ccco1", "inhibition": "-0.5% (inactive)"}
{"smiles": "CC(C)CCNC(=O)CCC(=O)NNc1nc2ccccc2c2nc(-c3ccccc3)nn12", "inhibition": "-0.56% (inactive)"}
{"smiles": "CCOc1ccc(NS(=O)(=O)c2ccc(NS(=O)(=O)c3ccc(SC)cc3)cc2)cc1", "inhibition": "0.67% (inactive)"}
{"smiles": "COc1ccc(C(C)=O)cc1COC(=O)[C@H](Cc1ccccc1)NC(=O)c1ccco1", "inhibition": "2.46% (inactive)"}
{"smiles": "CC(C)CC(C(=O)OCC(=O)Nc1ncc(Cl)cc1Cl)N1C(=O)c2ccccc2C1=O", "note": "(centres undefined)", "inhibition": "0.56% (inactive)"}
{"smiles": "CCN1/C(=C/c2ccc3cc(C)cc(C)c3[n+]2CC)Sc2cc(C)ccc21", "inhibition": "-2.95% (inactive)"}
{"smiles": "Cc1ccc(O)c(N=NC2=C(O)CC(C)(C)CC2=O)c1", "inhibition": "-1.12% (inactive)"}
{"smiles": "Cc1cc2cc(CNC(=O)NC3CCCCC3)ccc2n1C", "inhibition": "-0.56% (inactive)"}
{"smiles": "COc1ccc(C(=O)N/N=C(\\C)c2ccccn2)cc1OC", "inhibition": "-2.91% (inactive)"}
{"smiles": "Cc1ccc(NCCCn2cnc(C(=O)Nc3ccc(C)c(C)c3)n2)cc1C", "inhibition": "3.93% (inactive)"}
{"smiles": "COC(=O)c1cc(S(=O)(=O)N2CCCCCC2)c[nH]1", "inhibition": "2.91% (inactive)"}
{"smiles": "O=C(O)c1ccc(N2C(=O)/C(=C/c3ccc(-c4ccc([N+](=O)[O-])cc4)o3)C=C2c2ccccc2)cc1", "inhibition": "0.25% (inactive)"}
{"smiles": "O=C(N/N=C/c1cc([N+](=O)[O-])ccc1O)c1cccc(N2CCCC2=O)c1", "inhibition": "0.22% (inactive)"}
{"smiles": "O=C(NCc1ccccn1)C(=O)N/N=C/c1ccccc1O", "inhibition": "-2.01% (inactive)"}
{"smiles": "CCCN1C(=O)/C(=C2\\SC(N3CCCCC3)=NC2=O)c2ccccc21", "inhibition": "-4.25% (inactive)"}
{"smiles": "CCN(Cc1ccccc1)c1ccc(N=Nc2nn(C)c(C)c2[N+](=O)[O-])cc1", "inhibition": "-1.12% (inactive)"}
{"smiles": "CCOC(=O)N1CCN(c2c(NCCc3ccccc3)c(=O)c2=O)CC1", "inhibition": "9.34% (inactive)"}
{"smiles": "CCOc1ccc(-n2c(SCC(=O)Nc3ccccc3C)n[nH]c2=O)cc1", "inhibition": "1.27% (inactive)"}
{"smiles": "COc1cc(C=O)ccc1OCC(=O)Nc1ccc2c(c1)OCO2", "inhibition": "-0.98% (inactive)"}
{"smiles": "CC1=NN(c2ccccc2)C(=O)/C1=C/c1c(O)n(-c2ccc(F)cc2)[nH]c1=O", "inhibition": "2.01% (inactive)"}
{"smiles": "Cc1cc(C)cc(N2C(=O)C3NN=C(C(=O)OCc4ccccc4)C3C2=O)c1", "note": "(centres undefined)", "inhibition": "0.5% (inactive)"}
{"smiles": "O=C1CCC(=O)N1CCC(c1ccc(F)cc1)c1ccco1", "note": "(centres undefined)", "inhibition": "1.27% (inactive)"}
{"smiles": "CN(C)c1ccc(N=Cc2ccco2)cc1", "inhibition": "-2.91% (inactive)"}
